# Bioassay records: PubChem, several laboratories
# hcDAF12 agonist: H. contortus DAF-12 activation, primary screen. activation, % at 6.8 µM. AID 652067. 370,000 compounds, 1.4% hits. HEK293 hcDAF-12 lit1-tk-luc reporter, luminescence; 0% DMSO, 100% Δ7-dafachronic acid;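 active = activation above the mean of all tested compounds plus 3 SD, cut at about 5.5% in these data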
# DAX1 inh-1: blocks DAX1 repression of SF-1 activated StAR promoter. inhibition, % at 6.8 µM. 370,000 compounds, 1.1% hits. AID 652010. HEK293T StAR-luciferase reporter, SF-1/DAX-1 repression relief;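 active = inhibition above the mean over all tested compounds plus 3 SD, cut at about 3.6% in these data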;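 note: higher inhibition means more luminescence from relief of DAX-1 repression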
# hgDAF12 agonist: agonists of H. glycines DAF-12 nuclear receptor | HEK293 GAL4-hgDAF12 UAS-luciferase reporter, agonist luminescence; normalized to butyrate control | activation, % at 6.8 µM | 370,000 compounds, 1.8% hits | AID 687014;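 active = activation above a cutoff set at the mean of all screened compounds plus 3 SD, cut at about 10% in these data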
# ssDAF-12 act: activators of S. stercoralis DAF-12 nuclear receptor; activation, % at 6.8 µM; 370,000 compounds, 1% hits; HEK293 ssDAF-12/GRIP1 lit1-tk-luc reporter, luminescence; % of 3 µM dafachronic acid response; AID 652126;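 active = activation above the mean over all tested compounds plus 3 SD, cut at about 0.9% in these data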
# PolyA inhibitor: yeast polyadenylation inhibition | S. cerevisiae SKY197-pL101 polyadenylation reporter, beta-gal luminescence; efflux-impaired pdr1/pdr3 knockout yeast; score 100 = 6 SD above DMSO | activity score, % at 12 µM | 300,000 compounds, 0.02% hits | AID 1875;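 active = lowest replicate activity score at least 50, where 100 means six control SD above control mean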;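 note: yeast exposed to compound for 9 h at 30 °C; higher score means more reporter readthrough which indicates perturbed polyadenylation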
# DAX1 inh-2: inhibits human nuclear receptor DAX1; P51843; HEK293 Gal4-DAX1 luciferase reporter, luminescence; inhibition, % at 6.75 µM; 340,000 compounds, 0.99% hits;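 active = inhibition above the mean over all tested compounds plus 3 SD, cut at about 4.2% in these data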;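 note: inhibition shows as a rise in luminescence from relieved DAX1 repression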
# Target sequence (P51843 207-470 limits assumed): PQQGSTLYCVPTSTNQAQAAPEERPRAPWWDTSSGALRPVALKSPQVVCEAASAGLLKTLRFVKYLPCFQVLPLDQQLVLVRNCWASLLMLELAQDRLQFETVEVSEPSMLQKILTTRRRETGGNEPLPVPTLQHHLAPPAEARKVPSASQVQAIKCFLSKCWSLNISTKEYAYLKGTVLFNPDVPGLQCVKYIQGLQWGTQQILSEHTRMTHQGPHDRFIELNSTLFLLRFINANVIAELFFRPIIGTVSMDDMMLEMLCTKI
# DAX1 inh confirm: confirmation of human DAX1 (NR0B1) inhibitors | shares compounds with DAX1 inh-1 | HEK293T StAR-promoter luciferase reporter, SF-1/DAX-1 repression | inhibition, % at 6.8 µM | 2,400 compounds, 87% hits;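 active = inhibition above the average of every tested compound plus 3 SD, cut at about 3.8% in these data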;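 note: active compounds raise luminescence by relieving repression of the StAR reporter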
# SF1 mutant ctr: counter-screen for DAX1 inhibitors: nonselective inhibitors with SF-1 AF2 mutant. AID 652136. HEK293 StAR-luciferase, luminescence. shares compounds with DAX1 inh-1. inhibition, % at 6.8 µM. 2,400 compounds, 78% hits;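 active = inhibition above the mean of all tested compounds plus 3 SD, cut at about 3% in these data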
# LXRb hcDAF ctr: counter-screen for hcDAF-12 agonists: agonists of human LXR-beta | shares compounds with hcDAF12 agonist | HEK293 Gal4-LXR tk-luc reporter, luminescence, 24 h; normalized: DMSO 0%, positive control 100% | activation, % at 6.8 µM | 3,400 tested, under 10 active | AID 743027;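 active = mean percent activation of the reporter above a cutoff set as the average over tested compounds plus their standard deviation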
# Target sequence (P55055 whole entry, looked up, the tested form may be a part): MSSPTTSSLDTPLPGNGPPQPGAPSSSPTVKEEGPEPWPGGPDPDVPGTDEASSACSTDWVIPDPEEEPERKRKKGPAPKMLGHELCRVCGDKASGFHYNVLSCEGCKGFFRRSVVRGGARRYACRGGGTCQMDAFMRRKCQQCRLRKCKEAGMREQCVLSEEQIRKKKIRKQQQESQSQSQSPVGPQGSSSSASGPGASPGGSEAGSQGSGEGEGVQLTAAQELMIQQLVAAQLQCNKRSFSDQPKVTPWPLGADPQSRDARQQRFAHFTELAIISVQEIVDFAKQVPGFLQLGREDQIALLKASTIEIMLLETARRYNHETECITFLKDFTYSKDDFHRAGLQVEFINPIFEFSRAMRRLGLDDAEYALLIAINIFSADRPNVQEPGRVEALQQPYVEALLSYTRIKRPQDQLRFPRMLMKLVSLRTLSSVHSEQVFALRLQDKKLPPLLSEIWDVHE
# hcDAF12 conf: hcDAF-12 agonism, confirmation assay | shares compounds with hcDAF12 agonist | HEK293 hcDAF-12 lit1-tk-luc reporter, luminescence; % of Δ7-dafachronic acid response | activation, % at 6.8 µM | 3,400 compounds, 61% hits;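 active = mean activation across triplicate tests above the threshold derived from the earlier primary screen, cut at about 5.5% in these data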
# hgDAF12 ag: hgDAF-12 agonism, confirmation assay. shares compounds with hgDAF12 agonist. HEK293 GAL4-hgDAF12 luciferase reporter, agonist mode; percent of butyrate response. activation, % at 6.8 µM. 3,300 compounds, 80% hits. AID 743050;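 active = mean activation over triplicate wells above the hit cutoff derived from the earlier primary screen, cut at about 11% in these data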
# LXRb DAF12 ctr: counter-screen for DAF-12 agonists: agonists of human LXR-beta; 3,300 tested, under 10 active; shares compounds with hgDAF12 agonist; HEK293 Gal4-LXR luciferase reporter, 24 h; activation, % at 6.8 µM;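 active = mean activation of the triplicate above a set limit carried over from the primary screen, none filed active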
# A number is an active result; - = inactive; . = no result shown. In the library only some 4.1% were active in any assay of this set; here they are far more common.
SMILES,hcDAF12 agonist,DAX1 inh-1,hgDAF12 agonist,ssDAF-12 act,PolyA inhibitor,DAX1 inh-2,DAX1 inh confirm,SF1 mutant ctr,hgDAF12 ag,LXRb DAF12 ctr,others
CCC[C@H](/C=C/C(=O)OC(C)(C)C)Sc1ccc(N)cc1,-,-,-,-,.,.,.,.,.,.,
CCOc1ccc(N=C(C)C2=C(O)c3ccccc3C2=O)cc1,-,-,-,-,-,-,.,.,.,.,
COc1ccc2oc(C(=O)Nc3nc(C)cs3)c(C)c2c1,9.9,6.9,21,1.1,.,-,10,6.6,20,-,LXRb hcDAF ctr=-;hcDAF12 conf=12
O=C(Nc1ccc2nc3n(c(=O)c2c1)CCCC3)c1ccccc1F,-,-,-,-,-,-,.,.,.,.,
CCOC(=O)c1c(C)nc(C)c(C(=O)OCC)c1-c1ccccc1,.,.,.,.,-,-,.,.,.,.,
CCC(C)c1ccc(NC(=O)c2cccs2)cc1 (centres undefined),8.2,7.2,19,1.7,-,-,19,6.4,20,-,LXRb hcDAF ctr=-;hcDAF12 conf=7.8
COc1ccc2oc(C(=O)NC3CCCCC3)c(C)c2c1,5.8,6.2,16,-,-,-,7.0,5.9,14,-,
O=C1Nc2ccccc2N(C(=O)c2c(F)cccc2F)C1c1nc2ccccc2[nH]1 (centres undefined),-,13.8,23.3,-,.,.,4.2,3.1,10.6,-,
COC(=O)C(Cc1ccc(O)cc1)NC(=O)c1ccccc1 (centres undefined),-,-,-,-,-,-,.,.,.,.,
Cc1nn(-c2nnc(NC3CCCCC3)nn2)c(C)c1Br,6.1,5.2,17.9,1.8,-,-,12.7,8.3,15.6,-,
CCCC/C=C1/[C@H](c2ccccc2)N(C)C2=N[C@H](c3ccccc3)CC(=O)N21,-,.,-,-,.,.,.,.,.,.,
C/C(=N/NC(=O)c1ccc2c(c1)OCO2)c1ccc(NC(=O)c2ccc(F)cc2)cc1,5.7,5.8,14,-,.,-,6.3,-,-,-,
COc1cc(CNc2ccc3c(c2)CCC3)cc(OC)c1O,-,-,-,-,-,-,.,.,.,.,
Cc1noc(C)c1COc1ccccc1C(=O)NCc1ccco1,-,-,-,-,.,-,.,.,.,.,
Cc1cnc2nc(-c3ccccc3)ccc2c1,6.8,8.2,17,1.0,.,.,11,6.8,19,-,LXRb hcDAF ctr=-;hcDAF12 conf=6.6
CCC(=O)Nc1cccc(-c2ccc(N3CCCCC3)nn2)c1,5.9,15,14,-,-,-,10,4.7,15,-,
O=C(Nc1ncccc1O)c1ccc(S(=O)(=O)Nc2ccccc2)cc1,13.3,84.7,85.2,-,-,11.3,111.5,57.7,80.9,-,LXRb hcDAF ctr=-;hcDAF12 conf=8.0
O=C(Nc1ccccc1)c1ccc(-c2ccc(F)cc2)s1,-,7.1,13.3,1.0,-,-,11.3,7.0,17.6,-,
CCc1ccc(C2=NN(C(C)=O)C(c3ccco3)C2)cc1 (centres undefined),-,4.9,15,-,-,-,9.5,5.5,15,-,
O=C(Nc1ccccc1O)c1ccc(NS(=O)(=O)c2cccc3cccnc23)cc1,19.4,53.9,83.5,2.3,-,18.2,90.8,38.4,89.4,-,LXRb hcDAF ctr=-;hcDAF12 conf=13.2
Cc1nc(NC(=O)c2csc3ccccc23)sc1C,13,5.1,24,1.5,-,-,12,5.0,20,-,LXRb hcDAF ctr=-;hcDAF12 conf=9.7
O=C(NCC1(c2ccccc2)CCOCC1)c1ccc(Br)o1,-,-,-,-,-,-,.,.,.,.,
C[C@H]1C2CC(OC(=O)Nc3ccc(C#N)cc3)C(C2)[C@H]2CCCCN21 (some centres undefined),-,-,-,-,.,.,.,.,.,.,
COC(=O)C(Cc1c[nH]c2ccccc12)NC(=O)c1cccs1 (centres undefined),-,-,-,-,-,-,.,.,.,.,
Cc1cccnc1NC(=S)NC(=O)c1cccs1,14,7.2,18,2.2,-,-,14,10,17,-,LXRb hcDAF ctr=-;hcDAF12 conf=15
SMILES,hcDAF12 agonist,DAX1 inh-1,hgDAF12 agonist,ssDAF-12 act,PolyA inhibitor,DAX1 inh-2,DAX1 inh confirm,SF1 mutant ctr,hgDAF12 ag,LXRb DAF12 ctr,others
CN(C)CCNc1ncnc2c1ncn2[C@H]1CN(Cc2ccc3c(c2)OCO3)C[C@@H](CO)O1,-,-,-,-,.,.,.,.,.,.,
COC(=O)c1cc2c(c3c4cc(OC)ccc4n(S(C)(=O)=O)c13)C(=O)N(C)C2,-,-,-,-,.,.,.,.,.,.,
CC(=O)N/N=C(/C)c1ccc(NC(=O)c2csc(C)c2C)cc1,5.8,12.8,17.0,-,-,-,9.4,4.7,15.9,-,
O=C(Nc1ccccc1F)NC1CCCCCCC1,-,4.5,13.4,-,-,-,7.2,4.1,-,-,
CN(CCO)c1ccc2c(c1)OC[C@@H](Cc1ccccc1)NS2(=O)=O,-,-,-,-,.,.,.,.,.,.,
COC(=O)c1nc(NC(=S)NC(=O)c2cccs2)sc1C,-,-,-,-,-,-,.,.,.,.,
O=C(Nc1ccc(NC(=O)c2ccco2)nc1)c1ccco1,-,5.9,15,-,-,-,10,2.9,13,-,
COc1cc(Cl)ccc1OCc1cc(C(=O)N2CCCC(OC)C2)no1 (centres undefined),-,8.1,18.5,-,-,-,6.6,4.1,17.4,-,
CC(C)(C)c1ccc(-c2nnc(SCC(=O)c3ccc4ccccc4c3)n2-c2ccc(Cl)cc2)cc1,-,-,-,-,.,.,.,.,.,.,
Oc1ccccc1-c1cc(-c2ccccc2Cl)[nH]n1,19.2,8.6,25.1,4.0,.,-,18.7,10.5,26.8,-,LXRb hcDAF ctr=-;hcDAF12 conf=14.7
COc1ccc(C(=O)NC(=O)NC2(C(Cl)(Cl)Cl)OCCO2)cc1,9.7,12,25,1.0,-,-,16,6.0,20,-,LXRb hcDAF ctr=-;hcDAF12 conf=9.1
COC(=O)Cc1ccc2sc(-c3ccccc3)nc2c1,13,5.9,21,1.0,-,-,13,8.6,17,-,LXRb hcDAF ctr=-;hcDAF12 conf=11
O=C(Nc1ccc(SC(F)F)cc1)C1=COCCO1,-,4.9,15,-,-,-,13,6.8,14,-,
COc1ccc(CCn2c(=N)c(C(=O)NCC3CCCO3)cc3c(=O)n4ccccc4nc32)cc1 (centres undefined),-,-,-,-,-,-,.,.,.,.,
